# Measurements published in PubChem BioAssay.
# The source made the active and inactive calls.
# Test: growth modulation of vineyard yeast isolate – strain RM11-1a, OD600, basal, 24 h, primary screen (AID 1177);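 further: cultures grown under basal conditions with no added stressor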
# Details: S. cerevisiae RM11-1a growth, OD600, 24 h; higher = more signal, called active from +8 up or from −8 down
# Further: test concentration not given here.
row,SMILES,z-score
1,O=C1N[C@@H](Cc2ccccc2)C(=O)N2[C@@H]1C[C@@H](C(=O)O)[C@H]2c1cccc(OCCO)c1,0.346 (inactive)
2,COC(=O)C(CC#Cc1ccc2c(c1)[C@]1(C(=O)N2)[C@H](c2ccc(OCCO)cc2)N2[C@H](c3ccccc3)[C@H](c3ccccc3)OC(=O)[C@H]2[C@@H]1C(=O)Nc1nc2ccccc2s1)C(=O)OC,3.16 (inactive)
3,C=CCN1C(=O)[C@@]2(Cc3ccccc31)N=C(c1ccc(OCCCO)cc1)O[C@H]2c1ccccc1,1.4 (inactive)

# Test: growth of efflux-deficient E. coli DRC39 – strain DRC39, OD650, 24 h, E. coli filamentation inducers, primary screen (AID 1178);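 further: growth measured as culture turbidity by optical density at 650 nm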
# Details: E. coli DRC39 acrAB, higher = more signal, called active from +8 up or from −8 down
row,SMILES,z-score
1,COc1cc2c(cc1OC)CN(C(=O)[C@H]1[C@@H]3C(=O)O[C@@H](c4ccccc4)[C@@H](c4ccccc4)N3[C@@H](c3ccc(O)cc3)[C@]13C(=O)Nc1ccccc13)CC2,0.188 (inactive)
2,C=CCNC(=O)[C@@H]1[C@H]2C(=O)O[C@H](c3ccccc3)[C@H](c3ccccc3)N2[C@H](c2ccc(OCCO)cc2)[C@@]12C(=O)Nc1ccc(C#CCC(C(=O)OC)C(=O)OC)cc12,0.196 (inactive)
3,COCCOC(=O)N1C(=O)[C@@]2(c3cc(C#CC4(O)CCCCCC4)ccc31)[C@H](c1ccc(OCCO)cc1)N1[C@H](c3ccccc3)[C@H](c3ccccc3)OC(=O)[C@H]1[C@@H]2C(=O)N1CCN(c2ncccn2)CC1,-0.534 (inactive)
4,CC1(C)[C@@H]2CC(C(O)C3C=CC4C(=O)N(c5ccccc5)C(=O)C4N3Nc3ccc([N+](=O)[O-])cc3)=C[C@H]1C2 (some centres undefined),-0.982 (inactive)
5,NC(=O)NCC#Cc1ccc2c(c1)[C@]1(C(=O)N2)[C@H](C(N)=O)[C@H]2C(=O)O[C@H](c3ccccc3)[C@H](c3ccccc3)N2[C@@H]1c1ccc(O)cc1,0.0883 (inactive)
6,O=C(c1ccccc1)N1Cc2ccccc2C[C@@]2(COC(c3ccc(OCCCO)cc3)=N2)C1=O,-0.0674 (inactive)
7,C=CC[C@]1(C(=O)NCc2ccccc2)N=C(c2ccc(OCCCO)cc2)O[C@H]1c1ccccc1N=[N+]=[N-],0.498 (inactive)
8,CC1CC/C=C\[C@H]2OC34C=CCN(C(C)(C)C)C(=O)[C@H]3N(C(C)CO)C(=O)[C@@H]4C2C(=O)O1 (some centres undefined),0.606 (inactive)
9,CCOC(=O)C[C@H]1[C@H](OC(=O)c2ccc(C(=O)c3ccccc3)cc2)[C@@H](NC(=O)c2ccccc2)c2cc(OCCCO)ccc2N1C(=O)Cc1ccc(OC)cc1,0.722 (inactive)
10,COCCOC(=O)N1C(=O)[C@@]2(c3cc(C#CCNC(N)=O)ccc31)[C@H](C(=O)Nc1nc3ccccc3s1)[C@H]1C(=O)O[C@H](c3ccccc3)[C@H](c3ccccc3)N1[C@@H]2c1ccc(OCCO)cc1,-0.27 (inactive)
11,CC(C)OC(=O)C=C1C[C@@H](c2ccccn2)O[C@@H](c2ccccn2)O1,-0.471 (inactive)
12,COC(=O)C(CC#Cc1ccc2c(c1)[C@]1(C(=O)N2)[C@H](c2ccc(OCCO)cc2)N2[C@H](c3ccccc3)[C@H](c3ccccc3)OC(=O)[C@H]2[C@@H]1C(=O)N1CCc2cc(OC)c(OC)cc2C1)C(=O)OC,0.242 (inactive)
13,COc1ccc([Si](C)(C)[C@H]2[C@H](CC(=O)N3Cc4ccccc4C[C@H]3CO)O[C@@]3(C(=O)N(Cc4cccc(N5CCC5=O)c4)c4ccccc43)[C@@H]2C)cc1,0.675 (inactive)
14,COCCCNC(=O)[C@]1(CCC(=O)OC(C)(C)C)N=C(c2ccc(OCCCO)cc2)O[C@@H]1c1ccccc1CN=[N+]=[N-],0.323 (inactive)
15,COCCOC(=O)N1C(=O)[C@@]2(c3cc(C#CCC(C(=O)OC)C(=O)OC)ccc31)[C@H](c1ccccc1OCCO)N1[C@H](c3ccccc3)[C@H](c3ccccc3)OC(=O)[C@H]1[C@@H]2C(=O)NC[C@H](O)c1ccccc1,0.675 (inactive)
16,O=C1c2ccccc2[C@](Cc2ccccc2I)(C(=O)NCC(F)(F)F)[C@H](c2ccc(CO)cc2)N1Cc1ccccc1Cl,0.489 (inactive)
17,COc1cc2c(cc1O)C(c1cccs1)N(C)CC2 (centres undefined),0.34 (inactive)
18,C=C[C@@H](COC(=O)OC(C)(C)C)N(Cc1ccc(OC)cc1)S(=O)(=O)c1ccc(Br)cc1,-0.807 (inactive)

row,SMILES,z-score
1,CCS[C@H]1[C@@H](C(=O)O)[C@H](c2ccc(C)cc2)N(S(=O)(=O)c2ccc(C)cc2)[C@@H]1CC,-0.419 (inactive)
2,CN1C(=O)C2C=CC(C(O)C#Cc3ccccc3)N(N3CCCCC3)C2C1=O (centres undefined),-0.276 (inactive)
3,O=C1O[C@H](c2ccccc2)[C@H](c2ccccc2)N2[C@H]1[C@@H](C(=O)N1CCCCCCC1)[C@]1(C(=O)Nc3ccc(C#CCCO)cc31)[C@H]2c1ccccc1OCCO,-0.805 (inactive)
4,CC(C)C(=C=CC[C@@H](O)c1ccc(OCCO)cc1)C[C@@H](O)COCc1ccccc1,1.38 (inactive)
5,CCCC[C@H]1OB(O)C[C@H]2C1=C(COC)Cn1c(=O)n(-c3ccccc3)c(=O)n12,0.451 (inactive)
6,CCC[C@@H]1C[C@@]1(CCC)[C@@H](NS(=O)(=O)c1cccc2cccnc12)c1ccc(Cl)cc1,-0.251 (inactive)
7,[N-]=[N+]=Nc1ccccc1[C@@H]1OC(c2ccc(OCCCO)cc2)=N[C@]1(CCS(=O)(=O)c1ccccc1)C(N)=O,0.326 (inactive)
8,COC(=O)[C@@]1(Cc2ccc(F)cc2)[C@H]2c3cc(C(=O)N(C)C)n(Cc4ccc(Cl)c(C(F)(F)F)c4)c3C[C@H]2CN1C(=O)c1ccccc1,-1.2 (inactive)
9,CO[C@H]1O[C@H](CO)[C@@H](OC(=O)Nc2ccc(Oc3ccccc3)cc2)[C@H](OC(=O)Nc2ccc3c(c2)OCO3)[C@H]1OC(=O)Nc1ccc2c(c1)OCO2,1.65 (inactive)
10,CC(C)=CCCC(C)=CC(O)C1C=CC2C(=O)N(C)C(=O)C2N1Nc1ccccc1 (centres undefined),-0.261 (inactive)
11,CCOC(=O)C[C@H]1[C@H](OC(=O)c2ccc(-c3ccccc3)cc2)[C@@H](NC(=O)Cc2ccc(OC)cc2)c2cc(OCCCO)ccc2N1C(=O)c1ccccc1,0.303 (inactive)
12,CC(C)C[C@@H]1NC(=O)[C@@H]2C[C@H](C(=O)NCc3ccc(F)cc3)[C@H](c3cccc(OCCO)c3)N2C1=O,1.46 (inactive)
13,NC(=O)NCC#Cc1ccc2c(c1)[C@]1(C(=O)N2)[C@H](c2ccccc2OCCO)N2[C@H](c3ccccc3)[C@H](c3ccccc3)OC(=O)[C@H]2[C@@H]1C(=O)Nc1nc2ccccc2s1,0.525 (inactive)
14,C=C(CCCC)/C(=C/C[C@@H](OC(=O)c1ccncc1)c1ccc(OCCO)cc1)c1cc(C(=O)OC)ccc1OC,0.885 (inactive)
15,C=C(C)[C@@H]1CC=C(C(O)C2C=CC3C(=O)N(C)C(=O)C3N2Nc2ccccc2)CC1 (some centres undefined),-0.683 (inactive)
16,O=C1N[C@@H](Cc2ccccc2)C(=O)N2[C@@H]1C[C@@H](C(=O)O)[C@H]2c1cccc(OCCO)c1,0.395 (inactive)
17,COC(=O)C(CC#Cc1ccc2c(c1)[C@]1(C(=O)N2)[C@H](c2ccc(OCCO)cc2)N2[C@H](c3ccccc3)[C@H](c3ccccc3)OC(=O)[C@H]2[C@@H]1C(=O)Nc1nc2ccccc2s1)C(=O)OC,1.01 (inactive)
18,C=CCN1C(=O)[C@@]2(Cc3ccccc31)N=C(c1ccc(OCCCO)cc1)O[C@H]2c1ccccc1,1.27 (inactive)
